Values joined by “and” are separate entries in the source; they are usually repeats but may differ in a detail not shown here. Identical values can stand only once. Results filed as inconclusive are left out. Active and inactive are the calls of the source. Unless noted, the call rests on the fitted dose curve; in most records, active means well fitted curve in the direction sought with a large enough effect; inconclusive means small, poorly fitted or top-dose-only effect, or another doubt; inactive means no such curve, though single readings can be large; an effect the other way counts as inactive or inconclusive.
Experiments:
[1] = AP1 Signaling Pathway (AID 357; active means well fitted curve in either direction with a large enough effect, not every such curve was filed as active; further: on the % scale 0 is the no-effect control and ±100 the full control effect)
Procedure, shortened: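 ME-180 cells with beta-lactamase reporter under AP-1 response element, stimulated with EC50 EGF; compounds tested in titration series, 5 h at 37 °C. CCF4 substrate added 2.5 h at room temperature; 460/530 nm emission ratio gave %activity and AC50.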

[2] = NFAT Signaling Pathway (AID 444; active means well fitted curve in either direction with a large enough effect, not every such curve was filed as active;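 further: carbachol stimulus at about its EC50 of 1 µM final; on the % scale 0 is the no-effect control and ±100 the full control effect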); conditions: Jurkat NFAT-bla M1, carbachol, beta-lactamase ratio, 5 h
Procedure, shortened: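 Jurkat cells carrying an NFAT-driven β-lactamase reporter and co-transfected muscarinic M1 receptor were treated with compound plus carbachol (1 uM final, an EC50 level) for 5 h at 37 °C. CCF4 loading followed for 1 h at RT; 460/530 nm ratio gave %activity.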

[3] = Stat Signaling Pathway (AID 446; active means well fitted curve in either direction with a large enough effect, not every such curve was filed as active;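 further: ME-180 cervical cancer cells given 40 pM IL-6 alongside compound; SIE-controlled beta-lactamase reporter measured as 460/530 nm FRET emission ratio; on the % scale 0 is the no-effect control and ±100 the full control effect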)
Procedure, shortened: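 IL-6/STAT signaling read in ME-180 cells via an SIE beta-lactamase reporter. Stimulus was 40 pM IL-6 (its AC50) for 5 hrs, so both activation and inhibition register.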

[4] = biological target: Glucocorticoid receptor (Homo sapiens) (UniProt P04150); assay: GR-GFP Redistribution (AID 450;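 active means compounds whose dose series gives a full or clear partial fitted curve of increased nuclear translocation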; further: potency means the concentration at half of the fitted maximal effect); conditions: U2OS GR-GFP nuclear translocation, laser cytometry, 2 h
Sequence of Glucocorticoid receptor (Homo sapiens) (P04150 whole entry, looked up, the tested form may be a part): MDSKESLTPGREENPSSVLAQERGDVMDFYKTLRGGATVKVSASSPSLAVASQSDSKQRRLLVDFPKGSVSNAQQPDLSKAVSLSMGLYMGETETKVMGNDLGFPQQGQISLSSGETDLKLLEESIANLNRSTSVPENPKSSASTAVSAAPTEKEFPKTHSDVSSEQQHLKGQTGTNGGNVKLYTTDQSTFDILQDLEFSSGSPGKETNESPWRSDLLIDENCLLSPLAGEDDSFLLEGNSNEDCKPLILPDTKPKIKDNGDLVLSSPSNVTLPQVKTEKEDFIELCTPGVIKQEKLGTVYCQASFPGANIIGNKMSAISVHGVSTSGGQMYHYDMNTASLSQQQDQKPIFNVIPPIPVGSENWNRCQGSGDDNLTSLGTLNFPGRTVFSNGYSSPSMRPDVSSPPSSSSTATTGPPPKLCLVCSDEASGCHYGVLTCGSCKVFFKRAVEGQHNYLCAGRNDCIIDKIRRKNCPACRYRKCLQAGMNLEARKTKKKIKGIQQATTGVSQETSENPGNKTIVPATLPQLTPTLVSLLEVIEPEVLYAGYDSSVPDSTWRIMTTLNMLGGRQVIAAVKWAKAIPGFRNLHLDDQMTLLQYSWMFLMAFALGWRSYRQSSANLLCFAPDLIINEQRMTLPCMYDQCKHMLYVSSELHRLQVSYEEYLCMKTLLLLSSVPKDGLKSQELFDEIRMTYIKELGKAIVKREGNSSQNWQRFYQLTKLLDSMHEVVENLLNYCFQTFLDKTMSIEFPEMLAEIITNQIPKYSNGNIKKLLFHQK

[5] = test system: Zika virus NS2B-NS3 protease; assay: Primary screen GU AMC qHTS for Zika virus inhibitors (AID 1347154);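 further: 0% = no-inhibitor control and -100% = no-enzyme control; nearly all actives have a fitted effect of over 70% in size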
Procedure, shortened: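 Unlinked Zika NS2B hydrophilic domain/NS3 protease domain noncovalent complex (25 nM final) in 10 mM Tris-HCl pH 8.0, 0.01% Tween 20, with AMC peptide substrate. Fluorescence (ex 340, em 450 nm) change over 15 min, room temperature; percent inhibition fitted to 4-parameter Hill equation.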

[6] = Primary qHTS for small molecule stabilizers of the endoplasmic reticulum resident proteome: Secreted ER Calcium Modulated Protein (SERCaMP) assay (AID 1508630); further: on the % scale 0 is the no-effect control and ±100 the full control effect
Procedure, shortened: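 GLuc-SERCaMP-expressing SH-SY5Y cells, pretreated 16 h with compound, are challenged with thapsigargin to empty ER calcium stores; after 4 h, coelenterazine is added directly to the medium and luminescence is imaged.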

[7] = biological target: Cytochrome P450 1A2 (Homo sapiens) (UniProt P05177); assay: p450-cyp1a2 (AID 410; calls by dose curve;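 further: -100% = full effect of reference inhibitor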)
Sequence of Cytochrome P450 1A2 (Homo sapiens) (P05177 whole entry, looked up): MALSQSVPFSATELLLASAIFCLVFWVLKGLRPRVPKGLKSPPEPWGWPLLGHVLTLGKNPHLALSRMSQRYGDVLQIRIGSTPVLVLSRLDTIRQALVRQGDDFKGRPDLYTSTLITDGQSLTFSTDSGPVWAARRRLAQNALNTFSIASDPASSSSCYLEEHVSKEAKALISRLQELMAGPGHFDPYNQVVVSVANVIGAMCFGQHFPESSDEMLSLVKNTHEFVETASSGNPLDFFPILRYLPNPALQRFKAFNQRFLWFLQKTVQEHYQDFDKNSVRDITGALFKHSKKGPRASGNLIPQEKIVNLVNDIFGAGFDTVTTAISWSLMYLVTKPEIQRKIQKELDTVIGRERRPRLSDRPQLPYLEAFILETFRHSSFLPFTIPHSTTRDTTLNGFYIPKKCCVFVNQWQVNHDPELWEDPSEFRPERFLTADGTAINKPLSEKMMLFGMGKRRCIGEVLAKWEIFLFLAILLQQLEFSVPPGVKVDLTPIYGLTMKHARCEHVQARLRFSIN
Procedure, shortened: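 Human CYP1A2 (20nM) demethylated Luciferin-ME at its Km (100uM) in 100mM KPO4. After 10 min compound preincubation, NADPH regeneration ran the reaction 60 min at room temperature. Luciferin was read by luminescence, normalized to 57 uM furafylline.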

[8] = biological target: Glucocorticoid receptor (Homo sapiens) (UniProt P04150); assay: GR-EFC Redistribution (AID 451; calls by dose curve; further: potency means the concentration at half of the fitted maximal effect); conditions: CHO-K1 GR-EFC translocation, beta-gal luminescence, 2 h
Procedure, shortened: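 CHO-K1 cells stably expressing nuclear-localized β-gal enzyme acceptor and GR fused C-terminally to the enzyme donor fragment; ligand-driven nuclear translocation restores β-gal by complementation. Compounds titrated up to 46 uM final, 2 h at 37 °C; luminescence read.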

[9] = biological target: Mitogen-activated protein kinase 10 (Mus musculus) (UniProt Q61831); assay: JNK3 AlphaScreen Assay (AID 530; active means well fitted curve in either direction with a large enough effect, not every such curve was filed as active)
Procedure, shortened: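 JNK3 came from HepG2 lysates pre-activated with IL-1beta and TNF-alpha and phosphorylated biotinylated GST-cJun (1-79) at 10 uM ATP, pH 7.6, room temperature. Compounds were titrated. AlphaScreen signal used anti-phospho-cJun (Ser73) antibody.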

[10] = biological target: 3',5'-cyclic-AMP phosphodiesterase 4B (Homo sapiens) (UniProt Q07343); assay: qHTS Assay for Inhibitors of PDE-IV (AID 607; active means well fitted activation curve with a large enough effect in the main read-out, with a control signal flat, not every such curve was filed as active; further: % of control where 0% means no effect)
Sequence of 3',5'-cyclic-AMP phosphodiesterase 4B (Homo sapiens) (Q07343 whole entry, looked up): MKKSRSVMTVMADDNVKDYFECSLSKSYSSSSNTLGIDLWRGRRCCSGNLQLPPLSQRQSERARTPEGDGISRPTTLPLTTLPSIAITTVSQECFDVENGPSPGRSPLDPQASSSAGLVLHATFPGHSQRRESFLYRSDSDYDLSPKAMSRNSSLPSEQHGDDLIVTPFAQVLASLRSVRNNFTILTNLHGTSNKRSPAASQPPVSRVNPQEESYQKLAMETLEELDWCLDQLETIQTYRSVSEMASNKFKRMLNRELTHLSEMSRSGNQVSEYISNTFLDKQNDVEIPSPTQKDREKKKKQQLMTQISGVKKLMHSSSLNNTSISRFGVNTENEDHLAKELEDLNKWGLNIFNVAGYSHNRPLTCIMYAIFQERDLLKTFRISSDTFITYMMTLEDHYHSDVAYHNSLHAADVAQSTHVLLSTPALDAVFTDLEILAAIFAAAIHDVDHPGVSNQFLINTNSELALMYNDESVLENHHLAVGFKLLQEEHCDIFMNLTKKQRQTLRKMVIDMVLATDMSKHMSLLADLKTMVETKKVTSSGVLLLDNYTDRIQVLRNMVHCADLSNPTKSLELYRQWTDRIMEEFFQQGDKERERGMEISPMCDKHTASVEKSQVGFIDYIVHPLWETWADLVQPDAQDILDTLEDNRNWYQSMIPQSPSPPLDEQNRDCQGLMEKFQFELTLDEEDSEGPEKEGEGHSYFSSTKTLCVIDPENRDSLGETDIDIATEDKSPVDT
Procedure, shortened: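 Live HEK293 cells with a modified cyclic nucleotide-gated (CNG) channel report intracellular cAMP via membrane-potential dye fluorescence (ex 535/em 590 nm). Endogenous PDE-IV was targeted. Compounds were tested at up to 22.9 uM final; RO 20-1724 100 uM served as control.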

[11] = biological target: Guanine nucleotide-binding protein G(i) subunit alpha-1 (Homo sapiens) (UniProt P63096); assay: qHTS Assay for Inhibitors of RGS12 GoLoco Motif Activity (Green Fluorophore) (AID 879);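 further: 0% = labeled peptide with Gαi1 and full inhibition = labeled peptide alone without protein; negative values mean loss of peptide binding seen as reduced polarization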
Procedure, shortened: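 Fluorescence polarization assay: 50 nM Gαi1 with 10 nM FITC-labeled RGS12 GoLoco peptide in 10 mM Tris pH 7.5, 150 mM NaCl, 0.1 mM GDP, 0.05% NP40, 10 min at room temperature with compound.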

[12] = biological target: Cytochrome P450 3A4 (Homo sapiens) (UniProt P08684); assay: qHTS Assay for Activators of Cytochrome P450 3A4 (AID 885); further: nearly all actives have a fitted effect of over 65% in size
Sequence of Cytochrome P450 3A4 (Homo sapiens) (P08684 whole entry, looked up): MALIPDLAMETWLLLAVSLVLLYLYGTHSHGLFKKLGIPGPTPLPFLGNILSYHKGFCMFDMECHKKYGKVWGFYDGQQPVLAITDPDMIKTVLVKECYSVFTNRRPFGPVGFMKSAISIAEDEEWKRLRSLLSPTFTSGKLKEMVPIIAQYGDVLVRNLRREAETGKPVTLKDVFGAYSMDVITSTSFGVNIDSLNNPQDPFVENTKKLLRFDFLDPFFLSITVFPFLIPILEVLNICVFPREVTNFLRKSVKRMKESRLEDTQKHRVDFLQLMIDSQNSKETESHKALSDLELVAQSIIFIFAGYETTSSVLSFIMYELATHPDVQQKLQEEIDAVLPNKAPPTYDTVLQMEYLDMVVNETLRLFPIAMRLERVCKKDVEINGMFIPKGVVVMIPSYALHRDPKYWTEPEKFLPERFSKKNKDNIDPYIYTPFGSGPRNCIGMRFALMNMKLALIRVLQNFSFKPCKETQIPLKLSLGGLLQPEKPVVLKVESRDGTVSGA
Procedure, shortened: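 Quantitative HTS format: compounds preincubated with 20nM human CYP3A4 and Luciferin-PPXE substrate at KM, reaction started by NADPH regeneration, stopped after 60 min, luciferase luminescence read 20 min later.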

[13] = biological target: Cytochrome P450 2D6 (Homo sapiens) (UniProt P10635); assay: qHTS Assay for Inhibitors and Substrates of Cytochrome P450 2D6 (AID 891); further: nearly all actives have a fitted effect of over 60% in size; further: potency means the concentration at half of the fitted maximal effect
Sequence of Cytochrome P450 2D6 (Homo sapiens) (P10635 whole entry, looked up): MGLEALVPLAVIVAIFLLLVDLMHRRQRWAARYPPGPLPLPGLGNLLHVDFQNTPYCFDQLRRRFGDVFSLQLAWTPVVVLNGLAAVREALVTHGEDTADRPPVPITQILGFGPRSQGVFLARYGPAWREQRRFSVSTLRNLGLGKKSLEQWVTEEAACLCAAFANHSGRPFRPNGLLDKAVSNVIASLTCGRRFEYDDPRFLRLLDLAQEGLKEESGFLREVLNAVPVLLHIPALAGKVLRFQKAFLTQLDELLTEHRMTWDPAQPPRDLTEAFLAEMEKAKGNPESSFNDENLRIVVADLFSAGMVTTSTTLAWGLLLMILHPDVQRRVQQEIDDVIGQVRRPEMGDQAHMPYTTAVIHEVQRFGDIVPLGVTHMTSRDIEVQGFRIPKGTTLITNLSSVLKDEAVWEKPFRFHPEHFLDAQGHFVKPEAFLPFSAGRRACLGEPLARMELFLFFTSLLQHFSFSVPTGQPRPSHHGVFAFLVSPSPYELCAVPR
Procedure, shortened: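 Human CYP2D6 (5 nM) with 30 uM Luciferin-ME EGE (at Km) in 100 mM KPO4, compound preincubated 10 min, then NADPH regeneration system for 60 min at room temperature. Luciferin read by luminescence; normalized to 1.43 uM quinidine.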

[14] = biological target: Pyruvate kinase (Leishmania mexicana) (UniProt Q27686); assay: qHTS Validation Assay for Inhibitors of Leishmania Mexicana Pyruvate Kinase (AID 945);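 further: 0% = DMSO only neutral control wells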
Sequence of Pyruvate kinase (Leishmania mexicana) (Q27686 2-499 E452W): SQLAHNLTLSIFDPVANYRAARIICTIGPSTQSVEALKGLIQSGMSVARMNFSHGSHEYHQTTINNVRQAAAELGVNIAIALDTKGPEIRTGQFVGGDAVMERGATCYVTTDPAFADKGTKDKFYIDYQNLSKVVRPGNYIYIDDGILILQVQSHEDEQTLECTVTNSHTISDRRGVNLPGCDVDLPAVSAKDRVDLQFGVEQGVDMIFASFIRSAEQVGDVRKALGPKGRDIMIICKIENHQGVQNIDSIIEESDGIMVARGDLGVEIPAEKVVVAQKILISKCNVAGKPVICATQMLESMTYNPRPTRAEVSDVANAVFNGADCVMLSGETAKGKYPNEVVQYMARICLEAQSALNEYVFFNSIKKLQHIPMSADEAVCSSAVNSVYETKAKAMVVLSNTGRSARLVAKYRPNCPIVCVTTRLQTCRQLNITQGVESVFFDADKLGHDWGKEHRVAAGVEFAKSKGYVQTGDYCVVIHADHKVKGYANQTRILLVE
Procedure, shortened: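 Luminescent ATP detection (PKLight) after a 1 h room-temperature reaction of 0.2 nM LmPYK E451W mutant with 0.5 mM PEP and 0.1 mM ADP at pH 7.2. Activity is normalized to DMSO-only control wells.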

[15] = biological target: Pyruvate kinase PKM (Homo sapiens) (UniProt P14618); assay: qHTS Assay for Activators of Human Muscle Pyruvate Kinase (AID 954; active means well fitted curve in the direction sought with a large enough effect, not every such curve was filed as active;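 further: 0% = uninhibited enzyme and -100% = no enzyme or full thiadiazolimine inhibition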)
Procedure, shortened: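 Enzyme was run at intermediate activity so both inhibitors and activators could be detected. ATP formed from ADP and PEP by 0.1 nM human PKM2 during a 1 h room-temperature incubation was quantified by coupled luciferase luminescence.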

[16] = biological target: Alpha-galactosidase A (Homo sapiens) (UniProt P06280); assay: Counterscreen for Glucocerebrosidase Inhibitors: qHTS Assay for Human alpha-Galactosidase at pH 4.5 (AID 992); further: 0% is about no effect
Procedure, shortened: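 Read-out is 4-methylumbelliferone fluorescence (365 nm excitation, 440 nm emission) after a pH 10 NaOH/glycine stop. Reactions held 2 nM enzyme and 80 uM substrate at pH 4.5 for 20 min at room temperature.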

[17] = biological target: alpha-glucosidase (Oryza sativa, rice) (UniProt Q653V4); assay: Counterscreen for Glucocerebrosidase Inhibitors: qHTS Assay for Rice alpha-Glucosidase at pH 5.0 (AID 997);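 further: 0% = full activity with enzyme and -100% = basal without enzyme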
Procedure, shortened: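 Rice alpha-glucosidase (4 nM final) with 400 uM 4-methylumbelliferyl-alpha-D-glucopyranoside in citrate buffer pH 5.0, 20 min at room temperature, stopped at pH 10; fluorescence 365/440 nm, compounds 0.7 nM–77 uM, AC50 from Hill fits.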

[18] = biological target: Ubiquitin carboxyl-terminal hydrolase 1 (Homo sapiens) (UniProt O94782); assay: Inhibitors of USP1/UAF1: Pilot qHTS (AID 504865);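 further: rhodamine fluorescence freed from ubiquitin-rhodamine substrate followed over time; top concentration of the series differs between compounds; on the % scale 0 is the no-effect control and ±100 the full control effect; nearly all actives have a fitted effect of over 35% in size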
Sequence of Ubiquitin carboxyl-terminal hydrolase 1 (Homo sapiens) (O94782 whole entry, looked up): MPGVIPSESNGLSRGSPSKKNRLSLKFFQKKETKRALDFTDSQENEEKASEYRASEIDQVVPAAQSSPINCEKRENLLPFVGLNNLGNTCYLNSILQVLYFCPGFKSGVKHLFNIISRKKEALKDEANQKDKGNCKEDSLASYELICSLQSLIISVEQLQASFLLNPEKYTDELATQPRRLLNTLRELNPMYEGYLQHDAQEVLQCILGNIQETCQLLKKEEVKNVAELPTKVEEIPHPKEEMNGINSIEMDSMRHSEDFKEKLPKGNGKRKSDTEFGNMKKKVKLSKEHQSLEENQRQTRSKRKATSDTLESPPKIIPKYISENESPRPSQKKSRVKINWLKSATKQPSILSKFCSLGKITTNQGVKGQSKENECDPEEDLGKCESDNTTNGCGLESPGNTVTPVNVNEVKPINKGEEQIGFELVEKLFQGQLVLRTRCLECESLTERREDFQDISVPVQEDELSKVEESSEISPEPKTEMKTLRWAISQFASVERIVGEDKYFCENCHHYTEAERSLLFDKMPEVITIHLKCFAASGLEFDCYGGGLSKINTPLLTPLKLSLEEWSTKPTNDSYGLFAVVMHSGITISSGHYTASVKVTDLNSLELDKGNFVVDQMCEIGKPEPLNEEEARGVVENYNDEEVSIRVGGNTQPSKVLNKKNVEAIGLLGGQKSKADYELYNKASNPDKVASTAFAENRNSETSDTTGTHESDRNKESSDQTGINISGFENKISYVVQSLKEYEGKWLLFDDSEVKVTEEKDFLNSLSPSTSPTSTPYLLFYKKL
Procedure, shortened: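 USP1/UAF1 complex (1nM) preincubated with compound 15 min at room temperature, then Ub-Rho substrate (150nM final) added. Fluorescence read kinetically at 480/540 nm, 6 reads every 60 seconds. Buffer: 50mM HEPES pH 7.8, 0.5mM EDTA, 0.1 mg/ml BSA, 1mM TCEP, 0.01% Tween-20.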

[19] = biological target: DNA dC->dU-editing enzyme APOBEC-3G (Homo sapiens) (UniProt Q9HC16); assay: qHTS for inhibitors of Vif-A3G interactions: Validation (AID 588379); further: 0% is about no effect
Sequence of DNA dC->dU-editing enzyme APOBEC-3G (Homo sapiens) (Q9HC16 whole entry, looked up): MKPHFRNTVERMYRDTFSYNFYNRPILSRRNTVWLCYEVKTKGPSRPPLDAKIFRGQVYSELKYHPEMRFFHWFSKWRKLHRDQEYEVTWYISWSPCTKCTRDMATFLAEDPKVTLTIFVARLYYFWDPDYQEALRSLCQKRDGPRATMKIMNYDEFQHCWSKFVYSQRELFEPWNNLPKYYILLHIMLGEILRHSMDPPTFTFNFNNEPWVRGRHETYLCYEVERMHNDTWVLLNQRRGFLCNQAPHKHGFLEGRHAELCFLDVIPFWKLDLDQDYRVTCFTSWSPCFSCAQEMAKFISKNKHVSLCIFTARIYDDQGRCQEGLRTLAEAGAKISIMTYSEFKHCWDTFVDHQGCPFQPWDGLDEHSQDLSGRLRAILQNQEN
Procedure, shortened: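 HeLa cells stably expressing Vif and A3G-eYFP, 700 cells/well, incubated overnight at 37 deg C, then exposed to compound overnight at 37 deg C. Inhibition of Vif-mediated degradation read as increased yellow fluorescence (Ex 488/Em 500-530) by laser-scanning cytometry.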

[20] = qHTS Assay for Lipid Storage Modulators (AID 1519; calls by dose curve; further: potency means the concentration at half of the fitted maximal effect); conditions: Drosophila S3 cells, BODIPY lipid droplet/cell ratio, laser cytometry, cells loaded with oleic acid
Procedure, shortened: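 Cells seeded at 5,000 per well were treated with compounds over a concentration series and loaded with oleic acid (400 uM, as added). Lipid droplet fluorescence (488 nm excitation, 500-530 nm channel) was read by laser-scanning cytometry and normalized to 20 uM Triacsin C.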

CCCC(=O)OCC[N+](C)(C)C
inactive: outcome [1] | activity change, negative = inhibition ([2]; at 17.2 µM (top of the series)) 5.08% | outcome [3] | Potency [4] > 20.6 µM | Potency [5] | Potency [6]

COc1ccc(CNC(=O)/C=C\c2ccc3[nH]cc(CCN(C)C)c3c2)cc1
inactive: outcome [1] | Potency [7] | activity change, negative = inhibition ([2]; at 38 µM (top of the series)) -13.5% | outcome [3] | Potency [4] > 46 µM | Potency [8] > 46 µM | outcome [9] | Potency [10] | outcome [11] | Potency [12] | Potency [13] | outcome [14] | outcome [15] | outcome [16] | outcome [17] | Potency [18] | Potency [19] | Potency [5] | Potency [6]

O=C(/C=C\c1ccc(Cl)cc1)N[C@@]12CCC(=O)[C@@H]3Oc4c(O)ccc5c4[C@@]31CCN(CC1CC1)[C@@H]2C5
inactive: Potency [8] > 46 µM | outcome [9] | Potency [12] | Potency [18] | Potency [19] | Potency [5] | Potency [6]
active: Potency [4] 1.63 µM | Potency [13] 5.01 µM

S=C=Nc1cccc(C2(N3CCCCC3)CCCCC2)c1
inactive: outcome [1] | Potency [7] | outcome [3] | Potency [4] > 46 µM | Potency [8] > 46 µM | outcome [9] | Potency [10] | Potency [12] | Potency [19] | Potency [5] | Potency [6]

NCCCP(=O)(O)CC1CCCCC1
inactive: Potency [4] > 46 µM | Potency [8] > 46 µM | outcome [9] | Potency [10] | Potency [18] | Potency [19] | Potency [5] | Potency [6]

CC(C)(Cc1c[nH]c2ccc(Cl)cc12)NCCOc1ccccc1OCC1CC1
inactive: Potency [4] > 46 µM | Potency [8] > 46 µM | outcome [9] | Potency [19] | Potency [5] | Potency [6]

CCN1C[C@]2(COC)[C@H](O)C[C@H](OC)[C@]34C1C([C@H](OC)[C@H]23)[C@]1(OC(C)=O)C2[C@@H](OC(=O)c3ccccc3)C(O)(C[C@H]24)[C@@H](OC)[C@@H]1O
inactive: Potency [18] | Potency [5] | Potency [6]

CC1OC(=O)C(C(C)C)NC(=O)C(C(C)C)OC(=O)C(C(C)C)NC(=O)C(C)OC(=O)C(C(C)C)NC(=O)C(C(C)C)OC(=O)C(C(C)C)NC(=O)C(C)OC(=O)C(C(C)C)NC(=O)C(C(C)C)OC(=O)C(C(C)C)NC1=O (stereo not drawn)
0.207%: max response ([20]; measured here: cell count channel max response)
-94.2%: max response ([20]; measured here: lipid channel max response)
inactive: Potency [12] | Potency [5]
active: Potency [20] 0.316 µM

O=C(Cc1ccc(Cl)c(Cl)c1)N1CCCC[C@H]1CN1CCCC1
inactive: outcome [1] | Potency [7] | outcome [3] | Potency [4] > 46 µM | Potency [8] > 46 µM | outcome [9] | Potency [10] | outcome [11] | Potency [12] | outcome [14] | outcome [15] | outcome [16] | outcome [17] | Potency [19] | Potency [5]
active: Potency [13] 7.94 µM and 2.51 µM
